Assay results reported in PubChem BioAssay AID588463 (National Center for Advancing Translational Sciences (NCATS), 2011).
In all, about 1,200 compounds went through this assay and about 15 (1%) were called active. Roughly 7% stayed inconclusive and do not appear here. Calls come from the whole dose curve; as a rule, active = well fitted activation curve with a large enough effect; inconclusive = small, poorly fitted or top-dose-only effect; inactive = flat fitted curve, though single readings scatter. The list comes from a sample in which actives are over-represented; it also holds similar structures and randomly drawn compounds. A call without a number means that no potency is given here.

biological target: Beta-2 adrenergic receptor (Homo sapiens) (UniProt P07550); test: qHTS assay of beta-arrestin-biased ligands of beta2-adrenergic receptor: Hit Validation; conditions: cell-based beta-arrestin recruitment to beta2AR; Potency: activation; series mostly up to 46.1 µM
Sequence (P07550 whole entry, looked up): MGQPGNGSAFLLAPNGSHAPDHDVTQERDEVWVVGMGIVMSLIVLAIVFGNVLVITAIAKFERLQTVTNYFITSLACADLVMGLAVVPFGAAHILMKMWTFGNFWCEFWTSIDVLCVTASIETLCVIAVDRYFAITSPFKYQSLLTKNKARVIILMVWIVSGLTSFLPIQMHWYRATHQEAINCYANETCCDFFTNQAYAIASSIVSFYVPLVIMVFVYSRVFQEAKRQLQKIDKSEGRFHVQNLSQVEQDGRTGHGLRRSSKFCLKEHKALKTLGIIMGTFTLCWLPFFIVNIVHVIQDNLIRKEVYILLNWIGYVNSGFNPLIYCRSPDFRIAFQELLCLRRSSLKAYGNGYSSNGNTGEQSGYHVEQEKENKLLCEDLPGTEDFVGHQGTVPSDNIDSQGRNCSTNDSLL
Text: The concept of biased agonism is an emerging concept of molecular pharmacology which proposes that seven transmembrane receptors (7TMRs) or G protein-coupled receptors (GPCRs), exist in multiple signaling conformations and complexes and that ligands (either agonists or antagonists) can induce signaling biased responses for distinct signal transduction cascades.
Furthermore, accumulating evidence over the last decade has drawn attention to a novel function of beta-arrestins as signal transducers that scaffold various signaling molecules upon activation of 7TMRs. […] This beta-arrestin-biased signaling presumably leads to distinct physiological outcomes from those by G protein activation.
Additionally, the active receptor conformations which […] on this beta-arrestin signaling are likely different from those activating G protein signaling
The goal of this screening project will be to discover and optimize novel beta-arrestin-biased ligands for beta2-AR signaling. A luminescent cell-based assay for beta2-AR-mediated agonism, known as the Tango assay, has been validated in which ligand binding of a recombinant beta2-AR and subsequent recruitment of a recombinant beta-arrestin lead to the release of the transcriptional activator tTA, which upregulates transcription of a tTA-responsive luciferase gene.
NIH Molecular Libraries Probe Production Network [MLPCN]
NIH Chemical Genomics Center [NCGC]
PI: Bryan Roth (UNC) and Bob Lefkowitz (Duke)
NCGC Assay Protocol Summary:
Tango cells were dispensed into white, solid, tissue-culture-treated 1536-well plates at 1500 cells/well in DMEM, containing 1% fetal bovine serum (FBS). Then, 23 nL of compounds or DMSO were delivered to each well using a pin tool. Plates were incubated at 37 degrees C, 5% CO2 for 18 hr. Then 2.5 uL luminescent substrate mix (in-house prepared: 150 mM Tris-Cl, pH 7.6, 3 mM MgCl2, 1% Triton X-100, 5 mM DTT, 0.5 mM CoA, 0.15 mM ATP, 0.44 mM D-luciferin, final concentrations) was added to each well. Plates were then incubated for 15 minutes at room temperature, and subsequently measured on a ViewLux plate reader for luminescent signal using a clear filter with a 10 second exposure and 2x binning. The %Activity was determined from the corrected luminescence values.
Concentration-response curves were fitted to the signals arising from the resulting luminescence. The concentration-effect curves were then classified based on curve quality (r2), response magnitude and degree of measured activity, and compounds were subsequently categorized based on their curve class.
Keywords: biased agonism, beta2-AR, beta-arrestin, GPCR, 7TMR, Tango, luminescence, MLSMR, MLPCN, NIH Roadmap, qHTS, NCGC
Potency is the fitted concentration of half-maximal effect.

Row | Compound | Potency
1 | CCC(NC(C)C)C(O)c1ccc(O)c(O)c1 (stereo unspecified) | 2060 nM (active)
2 | CCc1n[nH]c(=S)n1/N=C/c1ccc(N(CC)CC)cc1 | inactive
3 | COc1ccc(CN2CCCC(C(=O)c3ccc(SC)cc3)C2)cc1Cn1cccn1 (stereo unspecified) | inactive
4 | O=C(N/N=C/C(Br)=C/c1ccccc1)c1cnccn1 | inactive
5 | CNc1sc(C(=O)c2ccccc2F)c(N)c1-c1nc2ccccc2s1 | inactive
6 | CCOC(=O)/C(C#N)=C/Nc1ccsc1C(=O)OC | inactive
7 | O=c1[nH]c2c(cnn2-c2ccc(Cl)cc2)c(=O)n1-c1cccc(Cl)c1 | inactive
8 | Cc1ccc(C2(C)NC(=O)N(CC(=O)c3ccc4c(c3)OCCO4)C2=O)cc1 (stereo unspecified) | inactive
9 | O=S1(=O)Nc2c(ccc3cccnc23)-c2ccccc21 | inactive
10 | CCCNC(=O)CN(c1ccccc1)S(=O)(=O)c1ccc(OC)c(OC)c1 | inactive
11 | S=c1[nH]c(-c2ccccc2)cn1/N=C/c1cccs1 | inactive
12 | CN1CCN(c2ccc(C(F)(F)F)cc2NC(=O)c2ccco2)CC1 | inactive
13 | COc1cc(CN2CCCCC2C(=O)Nc2ccc(Oc3ccccc3)nc2)ccc1O (stereo unspecified) | inactive
14 | COc1ccccc1-[n+]1c(C)cc(/C=C2\Sc3ccccc3N2C)cc1C | inactive
15 | Cc1nnc(NC(=O)c2ccc3ccccc3c2)o1 | inactive
16 | CNC(=S)N/N=C(\C)c1ccccc1 | inactive

Row | Compound | Potency
17 | N#CC[C@H](Cc1ccccc1)N1CC[C@@H](O)CCC1=O | inactive
18 | Cc1ccc2nc(N3C(=O)CNC3=S)sc2c1 | inactive
19 | CC(=O)O[C@H]1C2OC(=O)C(C)=C2[C@@H]2OC(=O)[C@]3(CCC4OC41C)OC23 (stereo partly specified) | inactive
20 | CCCn1c(Nc2nc3ccccc3n2C)nc2ccccc21 | inactive
21 | Clc1ccc(OCc2nc(-c3ccccn3)n[nH]2)cc1 | inactive
22 | COc1ccc(N2C(=O)C3C(C2=O)C(C(=O)c2ccccc2)N2CCCC32)cc1 (stereo unspecified) | inactive
23 | Oc1c(CNc2ccccc2)cc(COCc2ccccc2)c2cccnc12 | inactive
24 | O=C(COC(=O)c1cc(=O)c2ccccc2o1)Nc1ccc2ccccc2c1 | inactive
25 | COc1ccccc1NC(=S)N/N=C1\CC(C)(C)Oc2ccc(O)cc21 | inactive
26 | CC(NC(=O)NNC(N)=S)(C(F)(F)F)C(F)(F)F | inactive
27 | COc1ccc(/C=C(\C#N)C(=O)OCC(=O)NCc2ccccc2)cc1 | inactive
28 | O=C(Oc1c(Cl)cc(Cl)c2cccnc12)c1cccs1 | inactive
29 | CNC(=S)N/N=C/c1c(C)cccc1Cl | inactive
30 | CCC(NC(C)C)C(O)c1ccc(O)c2[nH]c(=O)ccc12 (stereo unspecified) | 16.4 nM (active)
31 | COc1ccccc1-n1c2nc3ccccc3nc2c2c(=O)n(-c3cc(C)cc(C)c3)cnc21 | inactive
